Screening results: PubChem, National Center for Advancing Translational Sciences (NCATS)
The sample as a whole holds a higher share of hits than the screen did.
ALOX12 inh = blocks human arachidonate 12S-lipoxygenase | actives 1.1% (n = 580,000) | Potency, µM (doses to about 108 µM), inactives show top-dose activity change, negative = inhibition, hits mostly inhibitors | P18054 | purified 12hLO, xylenol orange hydroperoxide absorbance; note: potency is the fitted concentration of half-maximal effect
Target sequence (P18054 whole entry, looked up): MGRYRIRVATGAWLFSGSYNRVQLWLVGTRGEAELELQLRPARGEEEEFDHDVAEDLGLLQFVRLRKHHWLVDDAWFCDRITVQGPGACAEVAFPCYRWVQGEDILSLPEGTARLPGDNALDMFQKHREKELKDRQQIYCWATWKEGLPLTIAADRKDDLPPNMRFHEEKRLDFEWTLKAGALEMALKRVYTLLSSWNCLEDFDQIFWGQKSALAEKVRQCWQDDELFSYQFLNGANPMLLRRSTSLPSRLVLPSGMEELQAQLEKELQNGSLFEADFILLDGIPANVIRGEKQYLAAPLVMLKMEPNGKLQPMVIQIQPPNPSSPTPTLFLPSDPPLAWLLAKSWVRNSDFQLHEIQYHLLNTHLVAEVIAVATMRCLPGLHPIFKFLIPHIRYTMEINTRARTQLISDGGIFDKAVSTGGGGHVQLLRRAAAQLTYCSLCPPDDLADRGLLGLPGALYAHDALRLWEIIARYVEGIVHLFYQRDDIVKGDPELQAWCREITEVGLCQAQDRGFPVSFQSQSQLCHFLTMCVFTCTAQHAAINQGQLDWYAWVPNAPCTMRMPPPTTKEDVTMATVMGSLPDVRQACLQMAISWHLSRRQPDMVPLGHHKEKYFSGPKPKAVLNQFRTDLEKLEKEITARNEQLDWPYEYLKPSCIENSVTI
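Hydroperoxide product was detected by ferrous iron/xylenol orange as the 573 to 405 nm absorbance ratio. Arachidonic acid at 40 uM (final) was turned over for 30 min at room temperature by 150 nM human 12hLO, pH 7.0 Hepes buffer, after 15 min compound preincubation.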
HT1080NT lethal = kills 2HG-producing HT-1080-NT fibrosarcoma cells | Potency, µM (highest dose often 46.1 µM), without a hit: at the highest dose activity, negative = less viability, usual class: cytotoxic | actives 1.6% (n = 360,000) | HT-1080-NT fibrosarcoma viability, CellTiter-Glo ATP luminescence, 48 h;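 note: NT is the 2HG producing partner of a matched IDH1 knockdown line; potency is the fitted concentration of half-maximal effect; 0% = DMSO-treated cells and -100% = media-only wells without cells; nearly all actives have a fitted effect of over 55% in size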
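HT-1080-NT; 750 cells/well; 5% FBS RPMI; 48 h compound, 37 degrees C; CellTiter-Glo luminescence; curve fitting and curve-class assignment.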
TDP1 cell CPT = DT40-hTDP1 cell growth loss with CPT. chicken DT40 Tdp1-/-;hTDP1 cells + 20 nM CPT, ATP luminescence, 48 h. Potency, µM (highest dose often 46.2 µM), inactives show top-dose activity change, negative = growth inhibition, most hits filed as inhibitors. actives 12% (n = 420,000). AID 686979; note: potency is the fitted concentration of half-maximal effect; nearly all actives have a fitted effect of over 55% in size
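Chicken DT40 Tdp1-/- cells complemented with human TDP1, 400 cells/well, exposed to compounds plus 20 nM camptothecin for at least 48 h at 37 C; viability read as ATP content by CellTiter-Glo luminescence.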
IL1B secr inh = blocks inflammasome-driven IL-1 beta release; THP-1 LPS/ATP IL-1B secretion, AlphaLISA, 16 h; hits give low values; activity change, % at 57.5 µM; actives 4.7% (n = 360,000); AID 743279; in the data active = activity change below about -50%; inconclusive = mostly about -30% to -49%
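THP-1 cells pretreated 1 hr with compounds (up to 57.5 uM final), then stimulated with LPS (250 ng/mL final) plus ATP (1.25 mM final); secreted IL-1B measured by AlphaLISA after 16 hr, decreased signal indicating inhibition.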
TDP1 cell noCPT = qHTS for Inhibitors of human tyrosyl-DNA phosphodiesterase 1 (TDP1): qHTS in cells in absence of CPT. DT40 Tdp1-/- hTDP1 cells, no CPT, ATP luminescence, 48 h. Potency, µM (series often up to 46.2 µM), for the others: at the top dose activity change, negative = growth inhibition, actives largely listed as inhibitors. actives 15% (n = 420,000). AID 686978, 2013; note: potency is the fitted concentration of half-maximal effect; nearly all actives have a fitted effect of over 55% in size
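A cellular qHTS used chicken DT40 cells lacking endogenous Tdp1 but carrying stably transfected human TDP1. Compounds were applied without camptothecin, and cell growth kinetics were judged by ATP-dependent luminescence after ≥48 hr.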
HT1080 IDH1KD tx = HT-1080 IDH1 knockdown cell toxicity (counter line) | HT-1080 IDH1 knockdown viability, ATP luminescence, 48 h | Potency, µM (top dose mostly 46.1 µM), for inactives: top-dose activity, negative = toxicity, usual class: cytotoxic | actives 2% (n = 360,000) | AID 686971;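 note: potency is the fitted concentration of half-maximal effect; 0% = DMSO wells and -100% = cell-free medium wells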
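After a 2 h attachment period, IDH1KD HT-1080 cells took pin-transferred compound for 48 h at 37 °C; ATP-based luminescence after 10 min room-temperature reagent incubation reported viability.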
Active calls of the source: *; ? = inconclusive; nt = no result shown; [ ] = dose if it differs, or a comment. Unless noted, calls come from the whole dose curve; as a rule, active = well fitted curve in the direction sought with a large enough effect; inconclusive = small, poorly fitted or top-dose-only effect, or another doubt; inactive = no such curve, though single readings can be large; an effect the other way counts as inactive or inconclusive. Unless noted, % is set by controls: 0 for no effect and ±100 for the full control effect.

SMILES	ALOX12 inh	HT1080NT lethal	TDP1 cell CPT	IL1B secr inh	TDP1 cell noCPT	HT1080 IDH1KD tx
CCN(C1CCCCC1)S(=O)(=O)c1ccc(S(=O)(=O)NCc2ccncc2)cc1	2%	?	7.3µM*	?	9.2µM*	?
Cc1cc(C(=O)Nc2sc3c(c2C#N)CCCC3)no1	35µM*	?	?	-15	?	?
COCC(=O)N(C1CCOCC1)C1CCN(C(=O)c2ccncc2)CC1	55%	nt	nt	nt	nt	nt
CCCC1NC(=O)c2cccnc2-n2c1nc1cc(C)cc(C)c1c2=O (configuration not stated)	?	-2%	?	-21	?	-9%
CCCCn1nc2cc(C(=O)NCc3ccccc3OC)ccc2c1OCC	-6%	9%	-23%	13	-13%	11%
N#Cc1ccccc1OCC(=O)N(Cc1nnc(-c2ccccc2Cl)o1)C1CC1	10%	-2%	?	1	16µM*	3%
CCC(=O)C1=C(c2ccc(C3CCCCC3)cc2)N(C(=O)CC)n2cnnc2S1	-1%	nt	nt	nt	nt	nt
COCCN1CC(CO)C2(CCN(Cc3ccc(Cl)c(F)c3)CC2)C1 (configuration not stated)	6%	nt	nt	nt	nt	nt
O=C(N[C@@H](CO)c1ccccc1)c1cc(COc2cccc(F)c2)[nH]n1	29%	nt	nt	nt	nt	nt
O=C(CCC1N=C2c3ccccc3N=C(SCc3ccccc3Cl)N2C1=O)NCCc1ccccc1 (configuration not stated)	-14%	nt	?	nt	-30%	nt
O=C(NCc1ccc2c(c1)OCO2)c1ccc(CS(=O)Cc2ccc(Cl)cc2)o1 (configuration not stated)	?	3%	-12%	-69*	-15%	-5%
COc1ccc(CCNC(=O)C(=O)NCc2cccs2)cc1OC	-3%	-18%	?	28	29µM*	-6%
CCOc1ccc(NC(=O)c2ccc(N3CC4CC(C3)c3cccc(=O)n3C4)c(NC(=O)c3ccncc3)c2)cc1 (configuration not stated)	-23%	2%	-20%	-10	-6%	-2%
CCCCC1=CC2=CC(=O)C(C)(OC(=O)CCc3ccccc3)C(=O)C2=CO1 (configuration not stated)	13µM*	5%	?	0	3%	-1%
COc1ccccc1N1CCN(C(=O)C2=CC(c3ccc(F)cc3)=NS(=O)(=O)N2C)CC1	-31%	nt	nt	nt	nt	nt
COc1ccc(Cl)cc1NC(=O)CSc1c2c(nc3ccccc13)CCC2	1%	nt	21µM*	nt	16µM*	nt
COc1ccc(CCNC(=O)c2ccc3c(c2)CCN3S(=O)(=O)c2ccccc2)cc1OC	-15%	nt	16µM*	nt	?	nt
COc1ccc(C2=Nn3c(nnc3-c3ccc(OC)cc3)SC2)cc1	-7%	?	1.8µM*	2	1µM*	?
CCCN(CCC)c1ccc(/C=C/c2sc3ccccc3[n+]2CCCCI)cc1	nt	nt	0.32µM*	nt	0.32µM*	nt
CCc1ccc(-c2nc3c(=O)n(C)c(=O)nc-3n(CC)n2)cc1	nt	nt	2.8µM*	nt	2.8µM*	nt
COc1ccc(-c2csc3nc(C)n(-n4cccc4)c(=O)c23)cc1OC	-10%	-5%	16µM*	21	23µM*	-14%
Clc1cccc(-c2cnc([C@@H]3COCCN3Cc3cnc4ccccc4c3)[nH]2)c1	-1%[176 µM]	nt	nt	nt	nt	nt
Cc1oc2cc(O)ccc2c(=O)c1Oc1ccc(C(=O)O)cc1	10%	nt	nt	nt	nt	nt
O=C(N/N=C/c1c(O)ccc2ccccc12)c1cccc(C(F)(F)F)c1	?	?	0.65µM*	23	1µM*	2.3µM*
O=C1Nc2ccc(-c3cccc(C(F)(F)F)c3)cc2C(=O)N2CCN(C(=O)NC3CCCCC3)C[C@H]12	0%	nt	nt	nt	nt	nt
CCOc1ccccc1-c1nc(-c2nnn3c2COC(c2ccccc2Cl)C3)no1 (configuration not stated)	24%	nt	nt	nt	nt	nt
O=C(O)c1ccc(NC(=O)c2ccc(Cl)c(S(=O)(=O)N3CCCCCC3)c2)cc1	-21%	nt	-21%	nt	-18%	nt
